The results in this text go back to ChEMBL document CHEMBL4513216, “Probing the Open Global Health Chemical Diversity Library for Multistage-Active Starting Points for Next-Generation Antimalarials” (ACS Infect Dis, 2020).

Among all 69,000 compounds or so, about 8,600 (12%) showed an effect of 50% or more. What follows is part of a selection rich in strong results, with near analogues and random picks from the rest.

The assay deals with Plasmodium berghei. Nature of the assay: Screen against P. berghei liver stage (PbLuc), transformed with Luciferase, at 10uM. The format is functional, HepG2. As to conditions: tested at 10 uM.
For `CN(Cc1cnn(C)c1)C(=O)c1cc(C(F)(F)F)n(C)n1`, the INHIBITION is recorded as 36.6%.

Turning to `FC(F)(F)c1cccc(OC2CCN(Cc3c[nH]cn3)CC2)c1`, the INHIBITION was 88%. For `CC(C)OCc1ncn2c1CN(Cc1ccc(F)cc1)CCC2` the value was 9.67%; for `COC1C[C@@H]2CN(C(=O)c3cccc4c3OCCO4)C[C@@H]2C1` (stereo partly specified), 40.625%; for `CCc1cc(=O)[nH]c(-c2ccc(NC(CO)CC(C)C)nc2)n1` (stereo unspecified), -27.4%. Under `Cc1nc(C(C)C)sc1C(=O)N1CCC(C(N)=O)CC1` stands -49.2%; under `CCc1noc(CN2CCCN(Cc3cccs3)CC2)n1`, -47.6%; under `COCc1noc(-c2ccc(N(C)Cc3c(C)n[nH]c3C)nc2)n1`, 56.9%.

Take `O=C(C1CC=CC1)N1CCCn2nnc(CNc3ncccn3)c2C1`: the INHIBITION is 29.5%. Take `CCc1ccc(C2COCCN2C(=O)Nc2ccc(C#N)cc2)o1` (stereo unspecified): the INHIBITION is 65.3%. As for `COCc1cc(N2CCOC(c3ccc(Cl)c(Cl)c3)C2)ncn1` (stereo unspecified), the INHIBITION is 63.1%. Under `COc1cc(CNCCc2cnn(C)c2)cc2c1OCO2` stands -3.75%; under `Cn1ccnc1CN(Cc1ccccn1)Cc1ccccc1Cl`, 79.6%. Under `COCCn1cc(NC(=O)NC(C)Cc2c(F)cccc2F)cn1` (stereo unspecified) stands 15.3%; under `Cc1cc(C)c2cc(C(=O)N3CCN(Cc4ccco4)CC3)[nH]c2c1`, 9.04%. Under `O=C(N[C@@H]1CCN(Cc2ccc(F)cc2F)C[C@H]1O)c1cccnc1` stands -26.8%; under `Cc1nc(CN2CCN(Cc3ccoc3)Cc3cccnc32)cs1`, 21.6%; under `COc1cccc([C@H]2CN(C(=O)c3cc(C)on3)C[C@@H]2N)c1`, 23.5%. For the molecule `COc1cccc(-c2ncc(CN3CC[C@H](CO)[C@@H](O)C3)s2)c1`, the INHIBITION is 15.7%.

As to `Cc1cccc(C(CNC(=O)NCc2cc[nH]n2)N2CCOCC2)c1` (stereo unspecified), the INHIBITION is reported as 35.95%. For `COCCNC(=O)c1ccc2c(=O)n3c(nc2c1)CCCC3` the value was 54.9%. For `Cn1ccc2c(C(=O)NCCCS(C)(=O)=O)cccc21`, the INHIBITION worked out at 9.16%. Turning to `O=C(CCc1ccsc1)NC1CCN(c2cccc(F)c2)CC1`, the INHIBITION amounted to 59.3%. Under `CNC(=O)c1cc2c(nc1NCC1CC1)CCN(c1ccncn1)CC2` stands 32.4%. For `CCN1CCN(c2nsc(-c3cccnc3)c2C#N)CC1`, the INHIBITION is listed as 36.6%. As for `Cc1nn(CCC#N)c(C)c1CCC(=O)N(C)Cc1ccsc1`, the INHIBITION is reported as 19.8%. Take `CC(c1ccc(F)c(F)c1)N(C)CCS(=O)(=O)CCC(N)=O` (stereo unspecified): the INHIBITION is reported as 41.5%. On to `CCc1nnc(Sc2nn3cc(C)nc3s2)n1C`, for which the INHIBITION is -9.8%. For `CN1CC2(CCNCC2)COc2ccccc2S1(=O)=O` the value was -15.7%; for `CCn1cnnc1C1CCN(C(=O)c2ccoc2C)CC1`, -5.07%. For `O=C1CO[C@@H]2CN(S(=O)(=O)c3ccccc3F)C[C@H]2N1` the value was 44.4%; for `CN(C)C(=O)c1ccc2c(c1)nc(N1CC[C@H](O)C1)n2C`, 51.8%. As to `C=C(Br)CN(C)C1CCN(CCc2ccccn2)CC1`, the INHIBITION was -9.37%. Under `CS(=O)(=O)N1CCC(NC(=O)COc2ccc3ccccc3c2)CC1` stands 33.3%; under `COc1cccc(-c2noc(C3CCN(Cc4ccccc4F)C3)n2)c1` (stereo unspecified), 84.2%; under `CC(C)OCc1ncn2c1CN(CC1CC1)CCC2`, 66%. For `O=C(c1ccco1)N1CCO[C@@H]2CNCC[C@@H]2C1` the value was -0.388%. For `COc1cc(C(=O)N(Cc2cccs2)C2CC2)cc2c1OCCO2` the value was 47.4%; for `CN(C)C(=O)CN1CCN(C(=O)c2cnn(-c3ccccc3Cl)c2)CC1`, -2.33%.

Consider `CCN1C(=O)CCC12CCCN(Cc1ccc(F)cc1)CC2` (stereo unspecified), for which the INHIBITION was -24.5%. For `Cn1ccnc1CN1CCN(c2ccc(C#N)cc2F)CC1` the value was 53.3%; for `CC(C)c1cc(C(=O)N2CCc3ccccc3C2C(=O)O)n(C)n1` (stereo unspecified), 66.3%.

In the case of `Cc1cnn(C2CCCN(C(=O)CCCOc3ccccc3F)C2)c1` (stereo unspecified), the INHIBITION is -27.8%. Take `CCc1c(C)sc2nc3n(CCN4CCOCC4)nc(SC)n3c(=O)c12`: the INHIBITION came out at 17.7%.

`O=C1CC2(CCCC2)CC(=O)N1Cc1nccs1`: the INHIBITION worked out at 28.4%. Under `Cc1nc(COCc2cnc3n2CCN(CC2CCC2)C3C)cs1` (stereo unspecified) stands 50.2%; under `O=C(NC1CC1)[C@@H]1C[C@@H]2CCN(Cc3ccccc3)C[C@H]2O1`, 29.9%.

In the case of `CN1CCN(CCNC(=O)c2sccc2C2CC2)CC1`, the INHIBITION is recorded as 31.6%. Turning to `O=C1O[C@@H]2CN(c3ncccn3)C[C@@H]2N1CCCc1ccc(F)cc1`, the INHIBITION was 83.8%. Turning to `O=C1CC2(CCN(S(=O)(=O)c3cccs3)C2)CN1c1ccccc1` (stereo unspecified), the INHIBITION stood at -0.104%. Under `O=C(O)c1ccccc1-c1ccc(CN2CC(c3ccncn3)C2)o1` stands 6.1%.

Consider `c1ccc2c(Cc3nnc([C@H]4CCN(CC5CC5)C4)o3)c[nH]c2c1`, for which the INHIBITION amounted to 5.96%. For `CSCCC(C)NC(=O)N1CCSC(C)(C)C1` (stereo unspecified) the value was 14.9%; for `O=C(CCn1cncn1)NC1CCS(=O)(=O)C1` (stereo unspecified), 49.9%; for `Cc1nn(C)c2cnn(CC(=O)NCc3ccc4c(c3)OCO4)c12`, 36.6%. For `CCOc1ncccc1NC(=O)c1cccs1` the value was -10.9%; for `O=C1[C@H]2CN(Cc3ccc(F)cc3)C[C@H]2CN1CCN1CCCC1`, 3.81%; for `O=C(NC1CC1)C1CCc2nnc(C3CC3)n21` (stereo unspecified), 53.2%. For `O=C(NCCc1ccncc1)c1cccc(S(=O)(=O)N[C@@H]2CCNC2)c1` the value was -16.1%; for `CNC(=O)CN1CC[C@H]2CN(C(=O)c3cc[nH]n3)C[C@H]2C1`, 41.1%. `Clc1ccc(CNc2cnn(CCN3CCOCC3)c2)cc1Cl`: the INHIBITION is 56%.

Consider `Cc1nc(N2CCOCC2)ncc1-c1cc(O)nc(N2CCCC2)n1`, for which the INHIBITION is -27.1%. Take `O=c1ccc2c(n1Cc1cccnc1)CCN(CC1CCOC1)CC2` (stereo unspecified): the INHIBITION is reported as -5.63%.

Regarding `COc1ccc(C(O)CNC(=O)NCc2nc(C)cs2)cc1` (stereo unspecified), the INHIBITION is given as 9.14%. For `CN(C)C(=O)CN1C[C@H]2CC[C@@H](C1)N(Cc1ccccc1C#N)C2` the value was 41.5%; for `CCS(=O)(=O)N1CCCC2(COCCN(c3cnccn3)C2)C1` (stereo unspecified), 45.8%. Under `O=C(c1cnc(O)cn1)N1CCC(CN2CCOCC2)CC1` stands -30.3%.

For `CC(C)c1nnc2n1CC(CNCc1nc3ccccc3s1)CC2` (stereo unspecified), the INHIBITION is recorded as 43.3%.

Turning to `Cc1ccc(CN2C[C@H](OCCN(C)C)[C@H]3COC[C@H]32)o1`, the INHIBITION is recorded as 14.6%.

On to `CC(C)(CO)Nc1cc(-c2ccncc2)ncn1`, for which the INHIBITION is listed as 44.1%. Regarding `OCCOCc1ncn2c1CN(Cc1cccs1)CCC2`, the INHIBITION is recorded as 21.8%.
